High-throughput results (PubChem)
AHR activator: human AHR activation; AHR-responsive luciferase reporter cells, luminescence; activation, % at 5 µM; hit rate 2.5% among 320,000; in the data active = activation above about 47%;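 note: 0% = vehicle wells and 100% = reference agonist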
HSF1 inh: HSF1 inhibition | NIH3T3-HGL HSE-luciferase, MG132-induced, luminescence 8 h; hits give low values | activity change, negative = inhibition, % at 7.5 µM (by protocol) | hit rate 0.77% among 300,000;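 active = more than half of replicate wells show activity change below -50%, luminescence cut by over half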;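 note: luciferase reports HSF-1 transcriptional activity via heat shock element; 0% = median of DMSO wells and -100% = zero luminescence signal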
DAX1 inh: NR0B1 (DAX1) inhibition; HEK293 Gal4-DAX1 luciferase reporter, luminescence; inhibition, % at 6.75 µM; hit rate 0.99% among 340,000; AID 504766;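 active = inhibition above the mean over all tested compounds plus 3 SD, cut at about 4.2% in these data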;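 note: 0% = DAX1-transfected cells with DMSO and 100% = empty-vector control cells with DMSO; inhibition shows as a rise in luminescence from relieved DAX1 repression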
Target sequence (P51843 207-470 limits assumed): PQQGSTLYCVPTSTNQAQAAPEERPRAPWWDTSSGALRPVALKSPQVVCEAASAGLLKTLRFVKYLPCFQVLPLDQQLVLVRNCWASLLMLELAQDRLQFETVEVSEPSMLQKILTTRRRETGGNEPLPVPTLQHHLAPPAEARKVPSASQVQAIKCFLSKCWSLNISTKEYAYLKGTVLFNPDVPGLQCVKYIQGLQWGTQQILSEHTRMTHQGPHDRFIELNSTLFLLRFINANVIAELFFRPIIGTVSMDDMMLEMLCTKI
GAA850 FXN act: activators of GAA850 frataxin (FXN) promoter; AID 540364; hit rate 0.56% among 360,000; activation, % at 6 µM; HEK293 lucGAA850 FXN promoter luciferase reporter, 24 h; percent of 10 µM SAHA response;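 active = activation above the average of all compounds screened plus 3 SD, cutoff fixed separately per campaign, cut at about 7.5% in these data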;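 note: 0% = DMSO wells and 100% = 10 µM SAHA wells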
HSF1 activator: increases HSF-1 driven luciferase reporter signal; hit rate 1.7% among 300,000; AID 504408; NIH3T3-HGL HSF-1 luciferase reporter, MG132, 8 h; 100% = twice DMSO control signal; activation, % at 9 µM;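 active = mean replicate activation of at least 50% with a set share of replicates each reaching 50%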;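 note: 0% = median of the neutral control wells and 100% = twice that signal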
* = called active by the depositor. In the library only some 5.4% were active in any assay of this set; here they are far more common.

What do the screens show for `N#Cc1cccc(-n2nnnc2-c2ccc3c(c2)OCO3)c1`?
AHR activator: 56.8*; HSF1 inh: 6.2; DAX1 inh: 1.4; GAA850 FXN act: 4.7; HSF1 activator: 15.2

How did O=C(Nc1cccc(-c2nc3ccccc3[nH]2)c1)c1ccco1 do in these assays?
AHR activator: 51.4*; HSF1 inh: 4.1; DAX1 inh: 0.5; GAA850 FXN act: -1.6; HSF1 activator: 4.8

How did O=C(O)c1ccc(N/N=C/c2cn(Cc3ccc(F)cc3)c3ccccc23)cc1 do in these assays?
AHR activator: -6.0; HSF1 inh: -68.7*; DAX1 inh: -0.5; GAA850 FXN act: 5.2; HSF1 activator: -74.4

How did COCCCNC(=O)c1ccc2c3c(onc13)-c1ccccc1C2=O do in these assays?
AHR activator: 14.6; HSF1 inh: 100.5; DAX1 inh: 1.1; GAA850 FXN act: 1.6; HSF1 activator: 139.4*

Results for CC(=O)Nc1ccc(N=Nc2c(C)[nH]n(C(N)=S)c2=O)cc1 ?
AHR activator: 4.8; HSF1 inh: 9.3; DAX1 inh: 0.8; GAA850 FXN act: 3.3; HSF1 activator: 32.6

Results for O=C1CCC(=O)N(O)CCCCCNC(=O)CCC(=O)N(O)CCCCNC(=O)CCC(=O)N(O)CCCCCN1 ?
AHR activator: 0.5; HSF1 inh: 8.9; DAX1 inh: 5.3*; GAA850 FXN act: -1.6; HSF1 activator: 0.4

What do the screens show for `CCc1cccc(NC(=O)COC(=O)/C=C/c2cccs2)c1`?
AHR activator: 0.5; HSF1 inh: -51.5*; DAX1 inh: -1.1; GAA850 FXN act: -0.6; HSF1 activator: -62.5

Results for O=C(NN=Cc1ccccc1Cl)c1ccccc1 ?
DAX1 inh: 4.1; GAA850 FXN act: 1.6

How did CCOC(=O)Cc1csc(NC(=O)CCCN2C(=O)c3ccccc3C2=O)n1 do in these assays?
AHR activator: 3.2; HSF1 inh: -5.1; DAX1 inh: -0.7; GAA850 FXN act: 0.0; HSF1 activator: -3.5

How did COc1ccc(-c2nnc(SCc3ccccc3F)o2)cc1 do in these assays?
AHR activator: 10.3; HSF1 inh: 33.0; DAX1 inh: 1.4; GAA850 FXN act: 0.6; HSF1 activator: 53.7*

Results for CCCC(=O)Nc1c(-c2cccc(C)c2)c(=O)c2ccccc2n1C ?
AHR activator: 7.3; HSF1 inh: 6.9; DAX1 inh: -0.4; GAA850 FXN act: -0.6; HSF1 activator: -10.6

Results for CCCNC(=O)c1cccc(COCC(F)(F)F)c1 ?
AHR activator: 3.4; HSF1 inh: -63.1*; DAX1 inh: -2.3; GAA850 FXN act: 1.6; HSF1 activator: -68.5

Results for CCC(=O)O[C@]1(C(=O)SCF)[C@H](C)C[C@H]2[C@@H]3C[C@H](F)C4=CC(=O)C=C[C@]4(C)[C@@]3(F)[C@@H](O)C[C@@]21C ?
AHR activator: 17.6; HSF1 inh: -52.7*; HSF1 activator: -61.7

How did COc1ccc(NC(=O)CN(C)C(=O)CNC(=O)c2ccc3ccccc3c2)cc1 do in these assays?
DAX1 inh: 4.2*; GAA850 FXN act: 1.6

How did Oc1ccc(/C=N/Nc2cccc(Cl)n2)c(O)c1 do in these assays?
AHR activator: 4.0; HSF1 inh: 32.0; DAX1 inh: 6.3*; GAA850 FXN act: 5.3; HSF1 activator: 36.5

Results for Cc1nn(-c2ccccc2)c(C)c1/C=N/NC(=O)c1cc(-c2cccc3ccccc23)n[nH]1 ?
AHR activator: 28.9; HSF1 inh: -2.7; DAX1 inh: 1.1; GAA850 FXN act: 1.4; HSF1 activator: 18.9

How did O=C(c1ccccc1)c1coc2c1C(=O)c1ccccc1C2=O do in these assays?
AHR activator: 15.1; HSF1 inh: -6.5; DAX1 inh: -1.5; GAA850 FXN act: 3.3; HSF1 activator: -18.6

How did O=C1Nc2ccc(Br)cc2C1(O)c1ccc(F)cc1 (stereo not given) do in these assays?
AHR activator: 2.9; HSF1 inh: -2.9; DAX1 inh: 0.8; GAA850 FXN act: 1.4; HSF1 activator: 7.3

How did CNC(=S)Nc1cccc(S(=O)(=O)NC2=NCCC2)c1 do in these assays?
AHR activator: 1.6; HSF1 inh: -1.8; DAX1 inh: 0.3; GAA850 FXN act: 0.6; HSF1 activator: -23.6

How did CSC(C(=O)c1cc2ccccc2o1)c1ccccc1 (stereo not given) do in these assays?
AHR activator: 4.3; HSF1 inh: 15.9; DAX1 inh: 1.1; GAA850 FXN act: 2.9; HSF1 activator: 35.0

What do the screens show for `CCCCNC1=CC(=O)C(NCCCC)=CC1=O`?
DAX1 inh: -1.6; GAA850 FXN act: 1.6

Results for Nc1ccccc1C(=O)NNC1=C(C(=O)C(F)(F)F)CCC1 ?
AHR activator: 15.5; HSF1 inh: -52.3*; DAX1 inh: 15.1*; GAA850 FXN act: 2.3; HSF1 activator: -60.7

What do the screens show for `COc1cc2c(cc1CNC[C@H]1O[C@@H](n3cc(C)c(=O)[nH]c3=O)C[C@@H]1O)OCO2`?
DAX1 inh: 5.0*; GAA850 FXN act: 1.2

Results for CN(C)/C=C1\Oc2ccc3ccccc3c2C1=O ?
AHR activator: 11.7; HSF1 inh: -3.5; DAX1 inh: 2.0; GAA850 FXN act: 2.5; HSF1 activator: -8.4

How did CC(=O)c1cccc(NC(=O)C(C)OC(=O)c2ccc(Br)o2)c1 (stereo not given) do in these assays?
AHR activator: 0.4; DAX1 inh: -0.1; GAA850 FXN act: -3.0

How did O/C(=C\c1nc2ccccc2nc1/C=C(\O)c1ccccc1)c1ccccc1 do in these assays?
AHR activator: 70.5*; HSF1 inh: 18.4; DAX1 inh: 2.9; GAA850 FXN act: 4.5; HSF1 activator: 34.0

Results for COc1cc(C(=O)N2CCc3ccccc32)c([N+](=O)[O-])cc1OC ?
AHR activator: 7.6; HSF1 inh: -3.0; DAX1 inh: 0.7; GAA850 FXN act: -1.2; HSF1 activator: -11.1

Results for CN(CC(=O)O)S(=O)(=O)/C=C/c1ccccc1 ?
AHR activator: -1.9; HSF1 inh: -5.0; DAX1 inh: 0.9; GAA850 FXN act: 0.9; HSF1 activator: 9.2

How did O=C(c1cnn2c(C(F)F)cc(C3CC3)nc12)N1CCc2ccccc2C1 do in these assays?
AHR activator: 49.2*; HSF1 inh: 5.8; DAX1 inh: -1.5; GAA850 FXN act: 5.2; HSF1 activator: 9.0

Results for Cc1nnc(SCC(=O)c2ccc(Br)cc2)s1 ?
AHR activator: 3.3; HSF1 inh: 49.3; DAX1 inh: -1.8; GAA850 FXN act: 3.2; HSF1 activator: 66.6*

Results for COc1cc2c(cc1OC)C(c1cccs1)N(C(=O)c1ccncc1)CC2 (stereo not given) ?
AHR activator: 10.3; HSF1 inh: -1.5; DAX1 inh: -0.4; GAA850 FXN act: -2.9; HSF1 activator: -17.5

Results for C[n+]1cn(Cc2ccc(C#N)cc2)c2ccccc21 ?
AHR activator: -0.3; HSF1 inh: -1.3; DAX1 inh: 1.0; GAA850 FXN act: -0.9; HSF1 activator: -13.9

How did O=C(/C=C/c1cccs1)c1cc(Br)ccc1OC(=O)N1CCOCC1 do in these assays?
AHR activator: 52.9*; HSF1 inh: 31.9; DAX1 inh: -1.7; GAA850 FXN act: -4.9; HSF1 activator: 25.1
